The record followed here is PubChem BioAssay AID504904 (The Scripps Research Institute Molecular Screening Center, 2011).

Each structure is given as a SMILES string. Some of the results follow. A number with no mark means an inactive call. The source made the active and inactive calls. Cut-off read from the data, not from the text of the source: active = activation above about 18%; inactive = the rest.

Chain of Mu-type opioid receptor (Homo sapiens) + Delta-type opioid receptor (Homo sapiens) (P35372 whole entry, looked up): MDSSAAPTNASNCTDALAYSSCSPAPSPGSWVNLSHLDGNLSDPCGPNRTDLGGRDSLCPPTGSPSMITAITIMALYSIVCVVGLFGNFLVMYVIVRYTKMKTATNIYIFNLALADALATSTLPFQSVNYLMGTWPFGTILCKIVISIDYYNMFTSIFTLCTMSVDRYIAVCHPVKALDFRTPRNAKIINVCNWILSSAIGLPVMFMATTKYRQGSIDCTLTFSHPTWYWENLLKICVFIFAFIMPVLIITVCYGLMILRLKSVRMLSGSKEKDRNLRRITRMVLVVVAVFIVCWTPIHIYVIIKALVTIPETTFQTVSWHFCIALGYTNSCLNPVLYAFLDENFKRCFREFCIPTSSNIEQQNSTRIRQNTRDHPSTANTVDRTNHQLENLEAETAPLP
Chain of Mu-type opioid receptor (Homo sapiens) + Delta-type opioid receptor (Homo sapiens) (P41143 whole entry, looked up): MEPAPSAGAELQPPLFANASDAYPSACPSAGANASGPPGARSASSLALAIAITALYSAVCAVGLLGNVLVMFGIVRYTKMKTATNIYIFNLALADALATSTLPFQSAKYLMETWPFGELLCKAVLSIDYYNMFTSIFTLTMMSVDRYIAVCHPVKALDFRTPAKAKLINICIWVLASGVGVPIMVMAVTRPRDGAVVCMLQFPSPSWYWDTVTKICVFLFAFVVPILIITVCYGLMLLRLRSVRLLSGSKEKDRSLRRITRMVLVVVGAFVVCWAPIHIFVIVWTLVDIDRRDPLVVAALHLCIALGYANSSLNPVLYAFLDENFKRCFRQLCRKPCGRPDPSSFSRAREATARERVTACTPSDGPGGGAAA

This experiment has as its target Mu-type opioid receptor (Homo sapiens) + Delta-type opioid receptor (Homo sapiens) (UniProt P35372+P41143). Put plainly: OPRM1-OPRD1 heterodimer formation agonism – cell-based, luminescence, confirmation (AID 504904).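 Note: 0% = vehicle-treated cells and 100% = reference agonist.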 The settings on record: cells, MOR-DOR heterodimerization, luminescence complementation; at 9.3 µM; active compounds read high.
Regarding `COC1C(O)C(C)OC(OC2CCC3(C=O)C(CCC4C3CCC3(C)C(C5=CC(=O)OC5)CCC43O)C2)C1O` (centres undefined), the activation is 51.8% (active).

As for `C[C@]12CC[C@H](O)C[C@H]1CC[C@@H]1C2CC[C@]2(C)[C@@H](C3=CC(=O)OC3)[C@@H](O)C[C@]12O` (some centres undefined), the activation was -3.86%.

Regarding `CCOC(=O)C1(CCc2ccccc2)CCN(Cc2ccco2)CC1`, the activation was 41.4% (active).

In the case of `CCC1(C)CC(CCNCc2ccc(N(C)C)cc2)(c2ccc(F)cc2)CCO1` (centres undefined), the activation was 137% (active).
